Outcome and AC50 data for six compounds are collected here from PubChem BioAssay (EPA / NIEHS).

As a reminder, the AC50 is the concentration giving half of the maximal activity seen.

Each structure is given as a SMILES string. Where “and” joins values, the source holds several entries; their conditions need not be identical. Identical values can stand only once. Where a structure was tested more than once in an assay, its records may differ in their call. Calls of active or inactive are those of the source. How the source made its calls: active means hit-call score of the fitted dose curve at least 0.9, where 1 is the maximum; inactive means score below 0.9.

Read-out in assay [1]: Interferon-inducible T-cell alpha chemoattractant (ITAC), CXCL11 (gene 6373)
As to the kind of experiment: BSK_BE3C_ITAC: BioMAP Diversity Plus: BE3C Assay for Interferon-inducible T-cell alpha chemoattractant (ITAC) Biomarker Activity (AID 2284279). The following applies: primary human bronchial epithelial cells. The method, boiled down: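 BE3C cells (human primary bronchial epithelium), 24 h compound exposure, I-TAC by ELISA, DMSO = negative control/baseline, positive fitting direction.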

Read-out in assay [2]: Interleukin-8 (IL8), CXCL8 (gene 3576)
Briefly: BSK_BE3C_IL8: BioMAP Diversity Plus: BE3C Assay for Interleukin-8 (IL8) Biomarker Activity (AID 2284280). The conditions noted are these: primary human bronchial epithelial cells. In short, it runs like this: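 ELISA read-out of IL-8 in human lung bronchial epithelial primary cell cultures, 24 h post-dosing; endpoint analysed as signal increase relative to DMSO baseline.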

Read-out in assay [3]: Epidermal growth factor receptor (EGFR), EGFR (gene 1956)
Briefly: BSK_BE3C_EGFR: BioMAP Diversity Plus: BE3C Assay for Epidermal growth factor receptor (EGFR) Biomarker Activity (AID 2284281). The conditions noted are these: primary human bronchial epithelial cells. In short, it runs like this:
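Primary human lung bronchial epithelial cells; compound, 24 h; EGFR measured by ELISA; positive-direction fit vs DMSO baseline.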

Read-out in assay [4]: KRT18 (gene 3875)
Briefly: BSK_BE3C_Keratin818: BioMAP Diversity Plus: BE3C Assay for Keratin 818 Biomarker Activity (AID 2284282). The following applies: primary human bronchial epithelial cells. In short, it runs like this:
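Primary human bronchial epithelial cells treated 24 h; Keratin 8/18 quantified by ELISA, fit relative to DMSO. Cytotoxicity tracked in parallel cultures by sulforhodamine B total-protein staining.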

Read-out in assay [5]: Matrix Metallopeptidase 9 (MMP9), MMP9 (gene 4318)
As to the kind of experiment: BSK_BE3C_MMP9: BioMAP Diversity Plus: BE3C Assay for Matrix Metallopeptidase 9 (MMP9) Biomarker Activity (AID 2284283). The conditions noted are these: primary human bronchial epithelial cells. In short, it runs like this:
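Human primary bronchial epithelial cells exposed 24 h to compound. MMP9 quantified by ELISA. SRB total-protein staining of parallel cultures assesses cytotoxicity. Positive-direction fit relative to DMSO.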

Read-out in assay [6]: Plasminogen activator inhibitor-1 (PAI1), SERPINE1 (gene 5054)
As to the kind of experiment: BSK_CASM3C_PAI1: BioMAP Diversity Plus: CASM3C Assay for Plasminogen activator inhibitor-1 (PAI1) Biomarker Activity (AID 2284284).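 Further: PAI-1 protein level measured by ELISA 24 h after dosing.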 The following applies: primary human coronary artery smooth muscle cells.

Read-out in assay [7]: Monocyte Chemoattractant Protein-1 (MCP1), CCL2 (gene 6347)
Briefly: BSK_hDFCGF_MCP1: BioMAP Diversity Plus: hDFCGF Assay for Monocyte Chemoattractant Protein-1 (MCP1) Biomarker Activity (AID 2284285). The conditions noted are these: primary human foreskin fibroblasts. In short, it runs like this:
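Human foreskin fibroblasts (hDFCGF system) were exposed to compound and secreted MCP-1 was measured by ELISA after 24 hours. Activity was fitted relative to DMSO. Cytotoxicity was checked by SRB total-protein staining in parallel cultures.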

Read-out in assay [8]: Vascular cell adhesion molecule 1 (VCAM1), VCAM1 (gene 7412)
Briefly: BSK_IMphg_VCAM1: BioMAP Diversity Plus: IMphg Assay for Vascular cell adhesion molecule 1 (VCAM1) Biomarker Activity (AID 2284286). The conditions noted are these: primary human endothelial cells with macrophages. In short, it runs like this:
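Human venular endothelial cells co-cultured with macrophages; VCAM-1 quantified by ELISA 24 h after dosing, fitted in the positive direction against DMSO. Cytotoxicity was checked in parallel cultures by SRB total-protein staining (0.1% SRB after 10% TCA fixation, 560 nm).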

Read-out in assay [9]: Intercellular Adhesion Molecule 1 (ICAM1), ICAM1 (gene 3383)
Briefly: BSK_hDFCGF_ICAM1: BioMAP Diversity Plus: hDFCGF Assay for Intercellular Adhesion Molecule 1 (ICAM1) Biomarker Activity (AID 2284287). The conditions noted are these: primary human foreskin fibroblasts. The method, boiled down: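 Primary human foreskin fibroblasts (hDFCGF system) dosed with chemical; ICAM-1 quantified by ELISA at 24 h relative to DMSO. Parallel SRB total-protein staining to assess overt cytotoxicity.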

Read-out in assay [10]: CD40, CD40 (gene 958)
Briefly: BSK_IMphg_CD40: BioMAP Diversity Plus: IMphg Assay for CD40 Biomarker Activity (AID 2284288). The following applies: primary human endothelial cells with macrophages. The method, boiled down: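 Venular endothelial cells co-cultured with macrophages (human primary), CD40 measured by ELISA 24 h after dosing. Positive-direction fit vs DMSO baseline; cytotoxicity tracked by SRB total-protein staining in parallel cultures.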

Read-out in assay [11]: TIMP metallopeptidase inhibitor 2 (TIMP2), TIMP2 (gene 7077)
As to the kind of experiment: BSK_hDFCGF_TIMP2: BioMAP Diversity Plus: hDFCGF Assay for TIMP metallopeptidase inhibitor 2 (TIMP2) Biomarker Activity (AID 2284289). The conditions noted are these: primary human foreskin fibroblasts. The method, boiled down:
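Primary human foreskin fibroblasts in the hDFCGF system, dosed for 24 h; TIMP-2 level measured by ELISA, fitted in the positive direction against DMSO; cytotoxicity checked in parallel by sulforhodamine B total protein staining.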

Read-out in assay [12]: Interleukin-1 alpha (IL1a), IL1A (gene 3552)
As to the kind of experiment: BSK_IMphg_IL1a: BioMAP Diversity Plus: IMphg Assay for Interleukin-1 alpha (IL1a) Biomarker Activity (AID 2284290). The following applies: primary human endothelial cells with macrophages. The method, boiled down: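 Human venular endothelial cells co-cultured with macrophages, IMphg system. IL-1α is measured by ELISA 24 h after dosing and fitted in the positive direction against DMSO. Cytotoxicity is assessed by SRB staining of parallel cultures.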

Read-out in assay [13]: E-selectin (Homo sapiens) (UniProt P16581)
Briefly: BSK_IMphg_ESelectin: BioMAP Diversity Plus: IMphg Assay for Eselectin Biomarker Activity (AID 2284291). The conditions noted are these: primary human endothelial cells with macrophages. In short, it runs like this: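 Human venular endothelial cell–macrophage co-culture, E-selectin measured by ELISA 24 h after chemical dosing. Signal fitted in the positive direction against DMSO as negative control and baseline.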

Assay [14] in a line: BSK_IMphg_SRB: Viability Assessment in the BioMAP Diversity Plus: IMphg Assay (AID 2284292).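 Further: measured one day after compound addition.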 The following applies: primary human endothelial cells with macrophages. In short, it runs like this:
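Human venular endothelial cells with macrophages, 24 h after chemical dosing; total protein by 0.1% SRB staining after 10% TCA fixation, read at 560 nm. Positive-direction fitting versus DMSO baseline.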

Read-out in assay [15]: Macrophage colony-stimulating factor (MCSF), CSF1 (gene 1435)
As to the kind of experiment: BSK_IMphg_MCSF: BioMAP Diversity Plus: IMphg Assay for Macrophage colony-stimulating factor (MCSF) Biomarker Activity (AID 2284293). The conditions noted are these: primary human endothelial cells with macrophages. In short, it runs like this:
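Co-culture of human venular endothelial cells and macrophages, 24 hours of chemical exposure. M-CSF quantified by ELISA, with parallel SRB total-protein staining for cytotoxicity; activity fitted relative to DMSO.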

Read-out in assay [16]: Interleukin-10 (IL10), IL10 (gene 3586)
Briefly: BSK_IMphg_IL10: BioMAP Diversity Plus: IMphg Assay for Interleukin-10 (IL10) Biomarker Activity (AID 2284294). The conditions noted are these: primary human endothelial cells with macrophages. In short, it runs like this: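 Human venular endothelial cells cocultured with macrophages, dosed 24 h; IL-10 measured by ELISA, activity relative to DMSO. Cytotoxicity assessed in parallel cultures by sulforhodamine B total-protein staining.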

The nature of assay [17]: BSK_IMphg_SRB.Mphg: Macrophage Viability Assessment in the BioMAP Diversity Plus: IMphg Assay (AID 2284295). The following applies: primary human endothelial cells with macrophages. The method, boiled down: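 Venular endothelial cells co-cultured with macrophages, read 24 h after dosing. Total protein measured by 0.1% SRB staining after 10% TCA fixation, absorbance at 560 nm. Fitted in positive direction against DMSO baseline.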

Read-out in assay [18]: Thrombomodulin, THBD (gene 7056)
Briefly: BSK_LPS_Thrombomodulin: BioMAP Diversity Plus: LPS Assay for Thrombomodulin Biomarker Activity (AID 2284296). The conditions noted are these: primary human HUVEC with PBMC. In short, it runs like this: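 Human umbilical vein endothelial cells co-cultured with PBMC and stimulated with LPS; cell-surface thrombomodulin measured by ELISA 24 hours after compound. Gain or loss versus DMSO; cytotoxicity checked by SRB staining in parallel cultures.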

Assay [19] can be described thus: IUF_NPC2c_oligodendrocyte_migration_120hr: Leibniz Research Institute for Environmental Medicine (IUF) 120-hour Neural Progenitor Cell Migration Assay for Oligodendrocyte Migration (NPC2c) (AID 2284297).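 Further: O4-positive oligodendrocyte migration distance divided by radial glia migration distance.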 In short, it runs like this: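 Human fetal neural progenitor spheres (0.3 mm) are plated on poly-D-lysine/laminin in N2 differentiation medium and exposed for 120 h, with half-medium renewal at day 3. Oligodendrocyte (O4+) migration distance comes from ICC imaging, normalised to radial glia migration.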

Assay [20] can be described thus: IUF_NPC2a_radial_glia_migration_120hr: Leibniz Research Institute for Environmental Medicine (IUF) 120-hour Neural Progenitor Cell Migration Assay for Radial Glia Migration (NPC2a) (AID 2284298). The method, boiled down:
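Human fetal-cortex neural progenitor spheres (0.3 mm) plated on poly-D-lysine/laminin in N2 differentiation medium, exposed 120 h at 37C with half-medium renewal at day 3. Radial glia migration distance (um) measured from Hoechst-stained nuclei images; DMSO baseline.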

Chain of E-selectin (Homo sapiens) (P16581 whole entry, looked up): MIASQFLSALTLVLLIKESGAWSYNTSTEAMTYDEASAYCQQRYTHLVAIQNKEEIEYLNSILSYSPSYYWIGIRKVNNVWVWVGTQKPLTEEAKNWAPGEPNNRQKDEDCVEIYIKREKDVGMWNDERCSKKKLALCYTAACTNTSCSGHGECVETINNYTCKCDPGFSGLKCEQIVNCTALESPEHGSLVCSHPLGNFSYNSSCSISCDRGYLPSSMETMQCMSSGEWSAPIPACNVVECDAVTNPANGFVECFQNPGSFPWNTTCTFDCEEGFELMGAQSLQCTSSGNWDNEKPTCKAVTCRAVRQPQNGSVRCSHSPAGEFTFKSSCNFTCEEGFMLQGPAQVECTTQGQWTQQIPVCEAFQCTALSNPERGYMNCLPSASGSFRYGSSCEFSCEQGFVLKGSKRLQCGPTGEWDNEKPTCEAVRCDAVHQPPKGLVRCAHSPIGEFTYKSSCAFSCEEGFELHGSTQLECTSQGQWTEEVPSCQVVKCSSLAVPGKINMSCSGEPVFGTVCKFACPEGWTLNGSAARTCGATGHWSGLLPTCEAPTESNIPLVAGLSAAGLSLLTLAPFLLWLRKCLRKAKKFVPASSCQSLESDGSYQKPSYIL

Consider `O=S(=O)(O)C(F)(F)C(F)(F)C(F)(F)C(F)(F)C(F)(F)C(F)(F)F`, for which the outcome in assay [1], in [2], in assay [3], in assay [4], in assay [5] and in assay [6] was inactive. In addition, the result in assay [7], in assay [8], in assay [9], in assay [10], in [11] and in assay [12] was inactive. In addition, the outcome in [13], in [14], in [15], in assay [17], in assay [18] and in [19] was inactive. In addition, the compound was classed as inactive in assay [20]. The AC50 in [13] was 37.6 µM (active); in [16], 46.3 µM (active) and 19 µM (active).
As for `CO/C=C(/C(=O)OC)c1ccccc1COc1cccc(C(F)(F)F)n1`, the figures for the AC50 in assay [19] and in [20] were 34.6 µM (active) and 33 µM (active), respectively.
Take `C=CC(N)=O`: the result in [19] and in assay [20] was inactive.
As to `COc1ccc(O)c(C(C)(C)C)c1`, the result in assay [1], in assay [2], in [3], in [4], in [5] and in assay [6] was inactive. Also, the result in [7], in [9], in [11] and in assay [18] was inactive.
Take `O=C(O)C(F)(F)C(F)(F)C(F)(F)C(F)(F)C(F)(F)F`: the result in assay [1], in assay [2], in [3], in assay [4], in assay [5] and in assay [6] was inactive. Further, the result in assay [7], in assay [8], in [9], in [10], in [11] and in assay [12] was inactive. In addition, the result in assay [13], in [14], in [15], in assay [16], in assay [17] and in assay [18] was inactive.
With `O=C(O)C(F)(F)C(F)(F)C(F)(F)C(F)(F)C(F)(F)C(F)(F)C(F)(F)C(F)(F)F`, the AC50 in assay [1] was 49.1 µM (active) and 56 µM (active); in assay [2] it was 23.3 µM (active) and 24.3 µM (active); in assay [4], 30 µM (active) and 47.6 µM (active); in assay [5] it was 54 µM (active) and 56.6 µM (active); in [8] it was 30 µM (active); in assay [10] it was 30 µM (active) and 44.9 µM (active). Further, the AC50 in assay [14] is 44.9 µM (active); in [16] it was 39 µM (active) and 21.3 µM (active); in assay [17] it was 18 µM (active). In addition, the result in [3], in [6], in assay [7], in [8], in [9] and in assay [11] was inactive. Moreover, the outcome in assay [12], in assay [13], in assay [14], in assay [15], in [17] and in [18] was inactive.
